Assay outcomes (PubChem BioAssay)
USP30 inh = inhibitors of human USP30 deubiquitinase; Q70CQ3; purified USP30, Ub-rhodamine cleavage fluorescence; inhibition, % at 25 µM; 47,000 compounds, 5.3% hits
Target sequence (Q70CQ3 whole entry, looked up): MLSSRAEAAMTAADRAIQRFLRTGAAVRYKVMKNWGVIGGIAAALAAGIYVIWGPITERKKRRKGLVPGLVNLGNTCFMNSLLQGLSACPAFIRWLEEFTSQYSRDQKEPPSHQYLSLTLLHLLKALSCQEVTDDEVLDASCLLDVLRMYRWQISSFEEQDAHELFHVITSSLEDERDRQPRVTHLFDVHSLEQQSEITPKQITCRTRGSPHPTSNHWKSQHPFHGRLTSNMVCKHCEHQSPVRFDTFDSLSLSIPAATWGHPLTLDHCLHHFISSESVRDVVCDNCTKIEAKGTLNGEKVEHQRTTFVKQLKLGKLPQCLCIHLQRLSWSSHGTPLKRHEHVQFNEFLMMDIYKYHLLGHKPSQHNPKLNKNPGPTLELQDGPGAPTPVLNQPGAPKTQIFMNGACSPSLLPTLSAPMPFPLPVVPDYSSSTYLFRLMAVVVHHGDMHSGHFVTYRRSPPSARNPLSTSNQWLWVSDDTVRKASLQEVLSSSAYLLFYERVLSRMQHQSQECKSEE
USP28 block = inhibitors of human USP28 deubiquitinase; Q96RU2; purified USP28, Ub-rhodamine cleavage fluorescence, 30 min; inhibition, % at 25 µM; 47,000 compounds, 3% hits; AID 1645857
USP8 block = blocks human USP8 ubiquitin-rhodamine cleavage. purified USP8, Ub-rhodamine cleavage fluorescence, 30 min. P40818. AID 1645853. 47,000 compounds, 4.2% hits. inhibition, % at 20 µM
USP17 block = inhibitors of human USP17 deubiquitinase; A8MUK1; purified USP17, Ub-rhodamine cleavage fluorescence, 3 h; inhibition, % at 50 µM; 47,000 compounds, 6.5% hits
An asterisk follows results filed as active; i = inactive; / = not tested or not shown. Sampled rows, rich in hits. Any-hit rate of the full collection: about 14%. Cut-off read from the data, not from the text of the source: active = inhibition above about 30%; inactive = the rest.

SMILES	USP30 inh	USP28 block	USP8 block	USP17 block
Cc1nc(-c2cccc(S(=O)(=O)NC3CCCc4ccccc43)c2)no1 (stereo not given)	11	6	47*	18
O=C(Nc1ccccc1)c1cn2c3c(cccc3c1=O)CC2	1	3	17	69*
O=C(Nc1cccc(Cl)c1)C1Cn2ccnc2C2(CCN(c3ncc(F)cn3)CC2)O1 (stereo not given)	-30	-19	-61	-23
CN1[C@@H](CCC(=O)N2CCC(O)CC2)CNC(=O)[C@@H]2[C@H]1CCN2Cc1ccc(F)cc1	14	13	38*	-65
Cc1sc(NC(=O)CN2CCc3ccccc3C2)nc1-c1ccc2c(c1)CCN2C(=O)c1cccc(F)c1	-65	-25	51*	21
CN(C)c1cc(C(=O)NC2CCCC2)nc2ccnn12	-19	-14	0	-12
COc1ccc(NC(=O)c2ccc3c(c2)C2C4CCC(C4)C2C(c2ccccc2)N3)cc1 (stereo not given)	39*	0	0	11
CN(CC1CC1)c1ccc2ccc(C(=O)NCCN3CCOCC3)cn12	/	/	-24	-66
C[C@H]1CN(S(=O)(=O)c2cccc(F)c2)C[C@@H]1c1nc(-c2ccncc2)no1	13	7	-1	-7
CCn1c(=O)c2nscc2n(CC(=O)Nc2cccc(C)c2)c1=O	-2	-2	-3	0
CC(C)Nc1nc(-c2ccccc2)nnc1-c1ccccc1	31*	14	24	17
CCn1c(=O)c(NCc2ccc(Cl)cc2)nc2ccncc21	34*	9	-5	48*
COc1ccccc1CNC(=O)CCc1c(C)c2c(C)nn(-c3ccccc3)c2n(C)c1=O	16	7	4	22
Cn1nc(-c2nc(-c3ccccc3)no2)c2c1CCN(C(=O)C1CC1)C2	68*	12	5	42*
Cc1ccc(CN2C[C@@H]3c4nc(N(C)C)ncc4CS(=O)(=O)[C@@H]3C2)cc1	31*	7	1	-3
COc1cc(-c2ccccc2)c(O)c(O)c1-c1ccccc1	91*	96*	73*	99*
O=C(Cc1ccc(-n2c(=O)c3ccccc3n(Cc3cccc([N+](=O)[O-])c3)c2=O)cc1)NC1CCCC1	21	14	26	23
Cc1ccc(NC(=O)CN2c3ccc(F)cc3-c3ccccc3S2(=O)=O)c(C)c1	19	14	10	6
Cc1ccc(-n2c(Cc3cccc4ccccc34)nnc2SCC(=O)NC2CCS(=O)(=O)C2)c(C)c1 (stereo not given)	-1	0	24	42*
O=C1CCSc2c1cccc2C(=O)Nc1cccc(C(F)(F)F)c1	7	12	14	5
COc1cc2c(cc1OC)CN(Cc1cc(=O)n3ccsc3n1)CC2	-222	-45	56*	11
CCc1ccccc1NC(=O)CC1C(=O)N(Cc2cccnc2)c2nc3ccccc3n21 (stereo not given)	-5	-8	0	0
CCn1c(C2CCN(S(=O)(=O)c3ccc4c(c3)CC(=O)N4C)C2)nc2cccnc21 (stereo not given)	-8	-16	-3	-3
CCc1nc(N2CCCC2=O)sc1C(=O)Nc1cccc(C(C)=O)c1	14	52*	5	12
COc1ccc(C2c3[nH]c4ccccc4c3C[C@H]3C(=O)N(c4ccccc4C(=O)NC4CCCC4)C(=O)N23)cc1 (stereo not given in full)	-204	-50	-66	-47
SMILES	USP30 inh	USP28 block	USP8 block	USP17 block
CCOc1ccc(CNC(=O)c2nnc(C(=O)Nc3ccc(OC)cc3)s2)cc1	29	17	0	-66
O=C(NC1CCCc2ccccc21)c1cnn(-c2ccccc2)c1-n1cccc1 (stereo not given)	32*	16	11	13
Cc1ccc2nc3c(cc2c1)CCN3S(=O)(=O)c1ccc(F)cc1	-22	-8	-4	1
O=C(Nc1cc(F)ccc1F)c1ccc2c(c1)ncn2CCN1CCCC1	-30	0	-12	-1
O=C(O)c1cccc(S(=O)(=O)NC2CCCc3ccccc32)c1 (stereo not given)	-29	-9	4	-22
O=C(c1ccc(-n2cccc2)cc1)N1CCN(c2ccccc2)CC1	8	-8	17	2
c1ccc2c(-c3nc(C4CC4)no3)nnc(NCCCN3CCOCC3)c2c1	36*	14	20	9
CCNS(=O)(=O)c1ccc(-c2ccc(-n3cnnn3)cc2)cc1	25	8	24	20
Cc1nc(Nc2ccc(NC(=O)c3ccco3)cc2)cc(N2CCOCC2)n1	-17	-8	-27	-12
COC(=O)c1c(-c2c(Cl)cccc2Cl)noc1/C=C/Nc1ccc(C(=O)O)cc1	-35	31*	26	7
COc1ccc(-c2ncc3c(=O)n(Cc4cccnc4)c(=O)n(C)c3n2)cc1	36*	18	2	0
Cc1c(Cl)cccc1NC(=O)Cn1c(=O)c2ccccc2n2nncc12	-109	-31	-6	50*
COc1cccc(-c2cc(C(=O)Nc3ccccc3)[nH]n2)c1	35*	22	12	39*
Cc1cc(C)c2cc(CN(C(=O)Nc3ccc(F)cc3)C3CCCC3)c(=O)[nH]c2c1	-2	-14	-1	0
COc1ccc(-c2nnn(CC(=O)NCCc3ccccc3)n2)cc1OC	22	12	0	47*
CCCc1noc(-c2ccc(=O)n(CC(=O)NC3CCCCC3)c2)n1	18	7	11	10
O=C(NCC1(O)CCOc2ccccc21)c1ccccc1Cl (stereo not given)	8	5	-12	3
COc1ccc(Cn2cnc3c([nH]c4ccc(Br)cc43)c2=O)cc1	-13	-24	0	61*
CC(C)Oc1ccc(C(=O)Nc2ccccc2F)cc1	0	8	-1	-13
COc1ccc(C2CC(=O)Nc3ccc4ccccc4c32)c(OC)c1OC (stereo not given)	68*	7	7	37*
Cc1ccc(C2(C)NC(=O)N(Cc3ncc(-c4ccc(Cl)cc4)o3)C2=O)cc1 (stereo not given)	-22	-10	-5	-3
COCCn1c(SCC(=O)Nc2ccc(NC(=O)c3ccco3)c(OC)c2)nc2ccccc2c1=O	-41	-9	20	-57
Cc1ccccc1NC(=O)CNc1ccc(C#N)cc1	-7	0	9	-7
Cn1c(=O)c2c(ncn2CC(=O)OCC(=O)Nc2cccc(Cl)c2)n(C)c1=O	5	11	15	5
O=C(Cn1c(=O)n(Cc2ccccc2)c(=O)c2cc(Cl)ccc21)c1cccc(C(F)(F)F)c1	2	1	0	16
NS(=O)(=O)c1ccc(CCNC(=O)C2CCN(c3nc4ccccc4[nH]3)CC2)cc1	12	0	-5	5
Cc1ccc(NC(=O)Nc2ccccc2N2CCCCC2)cc1Cl	-1	-5	0	3
Cn1ccc(CN2CCc3ccccc32)cc1=O	-220	-56	51*	-8
